In the library only some 7.6% were active in any assay of this set; here they are far more common.
VP16 counter – counter-screen for ROR gamma inhibitors: Gal4-VP16 reporter; Drosophila S2 Gal4-VP16 UAS-luciferase, luminescence, 20 h; 310,000 tested, 3.5% active; Potency, µM (doses to about 53.6 µM), hits mostly inhibitors;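 further: Gal4-VP16 expression switched on by copper sulfate through the metallothionein promoter; nearly all actives have a fitted effect of over 50% in size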
Giardia killer – kills Giardia lamblia. Giardia lamblia trophozoite viability. activity change, % at 7.66 µM, hits read low. 340,000 tested, 0.15% active; in the data active means activity change below about -80%; inconclusive means between about -30% and that limit;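 further: parasites exposed to compound for two days anaerobically before the ATP read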
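Giardia lamblia trophozoites (100 cells/well) were incubated with compounds for 48 h at 37 deg C under anaerobic conditions. Viability was read as ATP content by one-step luminescence after 15-30 min at room temperature.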
p53 reactivator – mutant p53 re-activation in reporter cells; Potency, µM (doses to about 92.2 µM), hits mostly activators; AID 504706; 320,000 tested, 0.063% active; H1299 p53-A138V BP100-luciferase reporter, luminescence, 24 h; further: nearly all actives have a fitted effect of over 45% in size
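p53-null H1299 cells stably carrying temperature-sensitive p53-A138V and a BP100-luciferase reporter were pinned with compounds (4-point, 1:5 series) and held 24 hrs at 37 deg C. Luminescence was read 10 min after detection reagent.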
ELG1 repair inh – inhibitors of ELG1-dependent DNA repair in HEK293T cells. AID 504467. Potency, µM (top dose mostly 46.1 µM), actives largely listed as inhibitors. HEK293T ELG1-luciferase reporter, luminescence, 16 h; DNA damage induced by 5-fluorouridine. 330,000 tested, 2.3% active; further: nearly all actives have a fitted effect of over 55% in size
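Luminescence from the luciferase reporter, measured 30 min after ONE-Glo reagent at room temperature, was the read-out. Beforehand, 2,000 cells per well were exposed for 16 hr at 37 °C to 5-fluorouridine together with compound or vehicle.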
BRCA1 expr act – BRCA1 expression activation. MCF7-BRCA1-FFLuc reporter, luminescence, 48 h; response scale: scaled: vehicle 0%, 10 µM genistein 100%. Potency, µM (titrated, usually from 46.1 µM), usual class: activators. 380,000 tested, 1.1% active. AID 624202; further: nearly all actives have a fitted effect of over 80% in size
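Using MCF7 cells harboring a BRCA1 firefly luciferase reporter, plated 2 h before compound pinning, the screen measured luminescence after 48 h incubation. Responses were normalized to DMSO and 10 microM genistein, then fitted for concentration-effect.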
RORg inh – ROR gamma (mouse) transcription inhibition; P51450; Potency, µM (titrated, usually from 53.6 µM), usual class: inhibitors; Drosophila S2 Gal4-RORgamma UAS-luciferase reporter, 20 h; 310,000 tested, 5.4% active; further: nearly all actives have a fitted effect of over 60% in size
Target sequence (P51450 whole entry, looked up, the tested form may be a part): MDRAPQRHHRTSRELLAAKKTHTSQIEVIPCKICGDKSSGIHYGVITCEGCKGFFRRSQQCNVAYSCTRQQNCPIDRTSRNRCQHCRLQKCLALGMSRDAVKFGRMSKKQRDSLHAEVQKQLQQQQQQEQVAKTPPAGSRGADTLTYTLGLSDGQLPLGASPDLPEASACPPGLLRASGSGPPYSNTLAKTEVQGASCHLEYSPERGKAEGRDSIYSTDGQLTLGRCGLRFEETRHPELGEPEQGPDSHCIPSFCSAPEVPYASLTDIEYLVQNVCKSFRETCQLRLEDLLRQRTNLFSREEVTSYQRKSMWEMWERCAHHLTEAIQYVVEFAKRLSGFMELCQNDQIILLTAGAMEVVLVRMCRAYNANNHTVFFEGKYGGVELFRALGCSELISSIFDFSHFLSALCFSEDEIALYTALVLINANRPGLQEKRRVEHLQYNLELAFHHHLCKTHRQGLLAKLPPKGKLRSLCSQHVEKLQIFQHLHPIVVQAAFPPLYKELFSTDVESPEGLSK
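A Gal4/UAS one-hybrid system in insect cells: metallothionein-promoter Gal4–ROR gamma fusion plus Photinus luciferase reporter. Copper sulfate 700 uM final, 20 hr ambient incubation, luminescent detection after 10 min with reagent.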
Of the large screens only hits and unclear results are named; the others gave an inactive call. Unless noted, the call rests on the fitted dose curve; in most records, active means well fitted curve in the direction sought with a large enough effect; inconclusive means small, poorly fitted or top-dose-only effect, or another doubt; inactive means no such curve, though single readings can be large; an effect the other way counts as inactive or inconclusive.

Cc1cnc(NC(=O)COc2ccccc2Cl)s1	VP16 counter 7.94µM, Giardia killer inconclusive, ELG1 repair inh inconclusive, RORg inh 7.08µM
CC(=O)c1cccc(NC(=O)c2ccc3c(c2)CCN3S(=O)(=O)c2ccccc2)c1	VP16 counter 12.6µM, ELG1 repair inh inconclusive, RORg inh inconclusive
CCCOC(=O)NC1CCS(=O)(=O)C1 (stereo not given)	none
CCOC(=O)c1cnc(-n2nc(C)cc2C)nc1NNc1cc(-c2ccccc2)nc(C)n1	VP16 counter 0.1µM, ELG1 repair inh inconclusive, RORg inh 0.089µM (no result: Giardia killer, BRCA1 expr act)
COc1ccc(C(=O)NC(=S)Nc2cccc(S(=O)(=O)N3CCOCC3)c2)cc1	ELG1 repair inh inconclusive, RORg inh 22.4µM
COc1cc(CNCc2ccccn2)ccc1OCC(N)=O	ELG1 repair inh inconclusive, RORg inh inconclusive
O=C(OCc1cccc(F)c1)c1ccc2c(c1)-c1ccccc1C2=O	p53 reactivator inconclusive, ELG1 repair inh inconclusive, BRCA1 expr act 11µM
Cc1cccc(NC(=O)Cn2c(=O)n(CCc3c[nH]c4ccccc34)c(=O)c3cccnc32)c1	none (no result: Giardia killer, BRCA1 expr act)
CCOC(=O)N(C)c1c(CC)nc2c(OCCOc3ccccc3)cccn12	none (no result: VP16 counter, Giardia killer, p53 reactivator, ELG1 repair inh, RORg inh)
CCN(Cc1ccccc1)C(=O)CCc1nnc(CCCc2ccccc2)o1	VP16 counter inconclusive, ELG1 repair inh inconclusive, BRCA1 expr act 11µM, RORg inh inconclusive
C/C(=N/NC(=O)c1cccs1)c1cccc(N)c1	ELG1 repair inh inconclusive, BRCA1 expr act 11µM, RORg inh inconclusive
O=C(COc1ccc(Br)cc1Br)NC(=S)Nc1cccc(CO)c1	VP16 counter 8.91µM, p53 reactivator inconclusive, ELG1 repair inh inconclusive, BRCA1 expr act inconclusive, RORg inh 1.41µM
CN(C)CCNC(=O)c1ccccc1-c1cc2ccccc2c(=O)o1	none
NC(=S)N/N=C/C=C/c1ccccc1	VP16 counter inconclusive, RORg inh 2µM
COc1ccc(CN(C)Cc2cc(=O)oc3cc(C)c(C(C)C)cc23)cc1OC	ELG1 repair inh 18.3µM
COc1ccccc1CN(Cc1nc2ccccc2c(=O)[nH]1)C(=O)Nc1cccc(C)c1	ELG1 repair inh inconclusive, RORg inh 7.08µM
O=C(NCCCc1ccccc1)c1ccc([N+](=O)[O-])cc1Cl	p53 reactivator inconclusive, ELG1 repair inh inconclusive, BRCA1 expr act 10µM
CC(C)(C)CC(=O)NC(=S)NCc1ccccc1	VP16 counter 8.9µM, RORg inh 1.1µM
CCN(CC(=O)NC(=O)NC1CCCCC1)Cc1nc2ccccc2c(=O)[nH]1	VP16 counter 0.562µM, RORg inh 0.562µM
COc1ccc(-c2ccc(SCc3ccccn3)nn2)cc1OC	none
COc1ccc(/C=N/N=C2/SCC(=O)N2Cc2ccccc2)cc1	ELG1 repair inh inconclusive, BRCA1 expr act 5.6µM
COc1ccc(NC(=O)C(Cc2ccccc2)n2cccc2)c(OC)c1 (stereo not given)	ELG1 repair inh inconclusive, RORg inh inconclusive
Fc1cccc2sc(Nc3nnc(-c4ccccc4)o3)nc12	VP16 counter 2.51µM, p53 reactivator inconclusive, ELG1 repair inh inconclusive, RORg inh 1.78µM
O=C(Nc1ccc([N+](=O)[O-])cn1)c1cc(-c2cccc(Br)c2)nc2ccccc12	none
O=C(c1cccc(S(=O)(=O)N2CCCC2)c1)c1cccc(S(=O)(=O)N2CCCC2)c1	ELG1 repair inh 5.8µM
CCOC(=O)c1c(C)[nH]c(C(=O)OCC(=O)NC2(C#N)CCCCC2)c1C	none (no result: VP16 counter, RORg inh)
CCC1CSC(Nc2ccc(C(=O)/C=C/c3ccc(Br)cc3)cc2)=N1 (stereo not given)	none
O=S(=O)(N/N=C/c1ccc2c(c1)OCCO2)c1ccc(Cl)cc1	none
Cc1occc1-c1nc(-c2ccncc2)no1	p53 reactivator inconclusive, ELG1 repair inh inconclusive
COc1ccc(C(=O)Nc2ccccc2C(=O)N/N=C/c2cccc3ccccc23)cc1	VP16 counter 0.79µM, Giardia killer -95, ELG1 repair inh inconclusive, RORg inh 1µM
COc1ccc(NC(=O)NS(=O)(=O)c2ccc(C)cc2)cc1OC	none (no result: VP16 counter, RORg inh)
CC1CN(/C=C/C=O)C(C)CC1OC(=O)c1ccccc1 (stereo not given)	none
Cc1onc(-c2ccccc2Cl)c1C(=O)O/N=C(\N)c1ccccc1	VP16 counter 6.3µM, RORg inh 14µM
Cc1ccc(COc2ccc(/C=N/NC(=O)c3nnn(-c4nonc4N)c3COc3ccc(F)cc3)cc2)cc1	BRCA1 expr act inconclusive, RORg inh inconclusive
Cc1ccc(NC(=O)COC(=O)Cn2c(C)csc2=O)c([N+](=O)[O-])c1	none (no result: VP16 counter, RORg inh)
CC1CC(C)CN(CC(=O)Nc2ccc3c(c2)OCCO3)C1 (stereo not given)	ELG1 repair inh inconclusive, BRCA1 expr act 12.6µM
Cc1cc(C(=O)OCC(=O)N2CC(C)OC(C)C2)c(C)n1-c1ccccc1 (stereo not given)	none (no result: VP16 counter, RORg inh)
CCCCc1ccc(-c2nc(N)n[nH]2)cc1	p53 reactivator inconclusive, ELG1 repair inh inconclusive, BRCA1 expr act 7.9µM
CCC(=O)N(Cc1ccco1)c1nc(-c2ccc(OC)cc2)cs1	ELG1 repair inh inconclusive
O=C(c1ccccc1)c1ccsc1C(=O)c1ccccc1	none (no result: VP16 counter, Giardia killer, p53 reactivator, ELG1 repair inh, RORg inh)
O=C1C(Cl)=C(NS(=O)(=O)c2ccc([N+](=O)[O-])cc2)C(=O)c2ccccc21	ELG1 repair inh 18µM
O=c1c([N+](=O)[O-])cccn1Cc1cccc(Br)c1	Giardia killer -85
Cc1cc(C)n(-c2nc3ccccc3c(=O)n2OCc2ccc(Cl)cc2)n1	VP16 counter inconclusive, RORg inh 10µM
CCOc1cc(/C=N/NC(=O)c2cc(C)n(-c3ccc(F)cc3)c2C)ccc1O	ELG1 repair inh inconclusive
COc1ccc(CCNC(=O)Cn2cccc2C(=O)c2ccccc2)cc1OC	none

Compound activity (PubChem)
